The results in this text go back to the supplement of paper PMC4022240.

± gives the standard deviation.

Assay in all cases: peptide microarray binding signal (635 nm), min-max normalized on array (fraction of array maximum); higher = stronger binding
Common to all, as to settings: peptide region: H3 5-17

Assay [1] concerns the target T1, HaloTag-ATRX ADD domain (163-292).
T1 chain: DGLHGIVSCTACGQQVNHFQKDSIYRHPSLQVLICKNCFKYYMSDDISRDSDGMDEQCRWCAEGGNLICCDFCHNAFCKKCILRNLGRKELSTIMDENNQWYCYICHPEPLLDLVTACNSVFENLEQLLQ
The procedure, abridged:
(§1)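 Within each library, mean intensities of triplicate spots were min-max scaled to give the binding signal. The spots were histone 13-mer peptide–cellulose conjugates on nitrocellulose with a Cy3 tracer, blocked overnight at 4°C. They were then probed for 1 h at 4°C using biotin-labelled HaloTag reader fusions (10 nM to 1 μM) with streptavidin-Alexa Fluor 647 or rabbit histone antibodies (1:10,000 to 1:2,000) with anti-rabbit Alexa 647, and scanned at 635 nm for signal and 532 nm for misprints on an Axon GenePix 4000B.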

Assay [2] has as its target HaloTag-ING2 PHD (mouse Ing2 200-280). The method in brief:
as §1

Assay [3] concerns the target anti-H3K4me3 antibody ab8580. The procedure, abridged:
as §1

For assay [4], the target named is anti-H3K9me3 antibody ab8898. The method in brief:
as §1

Where [5] appears, read: peptide modifications: H3S10ph H3K14ac, binder concentration: 1:2,000 dilution.
The mark [6] stands for this setting: peptide modifications: H3S10ph H3K14ac, binder concentration: 1:10,000 dilution.
Where [7] appears, read: peptide modifications: H3S10ph H3K14me2, binder concentration: 1:2,000 dilution.
Where [8] appears, read: peptide modifications: H3S10ph H3K14me2, binder concentration: 1:10,000 dilution.
The mark [9] stands for this setting: peptide modifications: H3R8me2a, binder concentration: 1:2,000 dilution.
[10] abbreviates: peptide modifications: H3R8me2a, binder concentration: 1:10,000 dilution.
Setting [11] is: peptide modifications: H3R8me2a H3K9ac, binder concentration: 1:2,000 dilution.
Where [12] appears, read: peptide modifications: H3R8me2a H3K9ac, binder concentration: 1:10,000 dilution.
Setting [13] is: peptide modifications: H3R8me2a H3S10ph, binder concentration: 1:2,000 dilution.
[14] abbreviates: peptide modifications: H3R8me2a H3S10ph, binder concentration: 1:10,000 dilution.
Setting [15] is: peptide modifications: H3R8me2s H3K9me3, binder concentration: 1:2,000 dilution.
[16] abbreviates: peptide modifications: H3R8me2s H3K9me3, binder concentration: 1:10,000 dilution.
The mark [17] stands for this setting: peptide modifications: H3R8me2s H3K9ac, binder concentration: 1:2,000 dilution.
Setting [18] is: peptide modifications: H3R8me2s H3K9ac, binder concentration: 1:10,000 dilution.
Setting [19] is: peptide modifications: H3R8me2s H3S10ph, binder concentration: 1:2,000 dilution.
Where [20] appears, read: peptide modifications: H3R8me2s H3S10ph, binder concentration: 1:10,000 dilution.
The mark [21] stands for this setting: peptide modifications: H3R8me1 H3T11ph, binder concentration: 1:2,000 dilution.
[22] abbreviates: peptide modifications: H3R8me1 H3T11ph, binder concentration: 1:10,000 dilution.
[23] abbreviates: peptide modifications: H3R8me2a H3K9me3, binder concentration: 1:2,000 dilution.
Setting [24] is: peptide modifications: H3R8me2a H3K9me3, binder concentration: 1:10,000 dilution.

For the molecule QTARKSTGGKAPR [H3 5-17 Q T A R K Sph T G G Kac A P R], the “peptide microarray binding signal” value was found to be 0.0047 ± 0.00015 in assay [1] (peptide modifications: H3S10ph H3K14ac, binder concentration: 50 nM); 0.0165 ± 0.0018 in assay [1] (peptide modifications: H3S10ph H3K14ac, binder concentration: 500 nM); 0.0122 ± 0.0017 in assay [2] (peptide modifications: H3S10ph H3K14ac, binder concentration: 10 nM); 0.0326 ± 0.0032 in assay [2] (peptide modifications: H3S10ph H3K14ac, binder concentration: 100 nM); 0.00136 ± 0.00015 in assay [3] (setting [5]); 0.0012 ± 3.2e-05 in assay [3] (setting [6]). For the same molecule, the “peptide microarray binding signal” value in assay [4] (setting [5]) turned out to be 0.00435 ± 0.00042; in assay [4] (setting [6]), 0.00213 ± 7.1e-05.
As to QTARKSTGGKAPR [H3 5-17 Q T A R K Sph T G G Kme2 A P R], the “peptide microarray binding signal” value in assay [1] (peptide modifications: H3S10ph H3K14me2, binder concentration: 50 nM) stood at 0.0068 ± 0.00015; in assay [1] (peptide modifications: H3S10ph H3K14me2, binder concentration: 500 nM), 0.015 ± 0.00086; in assay [2] (peptide modifications: H3S10ph H3K14me2, binder concentration: 10 nM), 0.00597 ± 0.00047; in assay [2] (peptide modifications: H3S10ph H3K14me2, binder concentration: 100 nM) it was 0.0125 ± 0.0027; in assay [3] (setting [7]) it was 0.00874 ± 0.00064; in assay [3] (setting [8]), 0.0077 ± 0.0015. For the same molecule, the entries for the “peptide microarray binding signal” value in assay [4] (setting [7]) and in assay [4] (setting [8]) were 0.00565 ± 0.00062 and 0.00294 ± 0.00015, respectively.
Turning to QTARKSTGGKAPR [H3 5-17 Q T A Rme2a K S T G G K A P R], the “peptide microarray binding signal” value came out at 0.00386 ± 0.00017 in assay [1] (peptide modifications: H3R8me2a, binder concentration: 50 nM); 0.00367 ± 0.00047 in assay [1] (peptide modifications: H3R8me2a, binder concentration: 500 nM); 0.00346 in assay [2] (peptide modifications: H3R8me2a, binder concentration: 10 nM); 0.0034 ± 0.00021 in assay [2] (peptide modifications: H3R8me2a, binder concentration: 100 nM); 0.0114 ± 0.0019 in assay [3] (setting [9]); 0.00793 ± 0.00067 in assay [3] (setting [10]). Moreover, the “peptide microarray binding signal” value stood at 0.00296 ± 0.00055 in assay [4] (setting [9]) and 0.00565 ± 0.0013 in assay [4] (setting [10]).
On to QTARKSTGGKAPR [H3 5-17 Q T A Rme2a Kac S T G G K A P R], for which the “peptide microarray binding signal” value in assay [1] (peptide modifications: H3R8me2a H3K9ac, binder concentration: 50 nM) was 0.00423 ± 6.5e-05; in assay [1] (peptide modifications: H3R8me2a H3K9ac, binder concentration: 500 nM), 0.003 ± 4.1e-05; in assay [2] (peptide modifications: H3R8me2a H3K9ac, binder concentration: 10 nM), 0.00651; in assay [2] (peptide modifications: H3R8me2a H3K9ac, binder concentration: 100 nM), 0.00765 ± 0.00019; in assay [3] (setting [11]), 0.00208 ± 6e-05; in assay [3] (setting [12]) it was 0.00217 ± 5.2e-05. The “peptide microarray binding signal” value is 0.00403 ± 0.00054 in assay [4] (setting [11]) and 0.00427 ± 9.8e-05 in assay [4] (setting [12]).
Take QTARKSTGGKAPR [H3 5-17 Q T A Rme2a K Sph T G G K A P R]: the “peptide microarray binding signal” value in assay [1] (peptide modifications: H3R8me2a H3S10ph, binder concentration: 50 nM) worked out at 0.00837 ± 0.0001; in assay [1] (peptide modifications: H3R8me2a H3S10ph, binder concentration: 500 nM) it was 0.0191 ± 0.0021; in assay [2] (peptide modifications: H3R8me2a H3S10ph, binder concentration: 10 nM), 0.0259 ± 0.0014; in assay [2] (peptide modifications: H3R8me2a H3S10ph, binder concentration: 100 nM) it was 0.0521 ± 0.0085; in assay [3] (setting [13]), 0.00508 ± 0.00076; in assay [3] (setting [14]) it was 0.00525 ± 0.00042. The “peptide microarray binding signal” value in assay [4] (setting [13]) was found to be 0.00298 ± 0.00042; in assay [4] (setting [14]) it was 0.00288 ± 4.3e-05.
Regarding QTARKSTGGKAPR [H3 5-17 Q T A Rme2s Kme3 S T G G K A P R], the “peptide microarray binding signal” value worked out at 0.00251 ± 0.00011 in assay [1] (peptide modifications: H3R8me2s H3K9me3, binder concentration: 50 nM); 0.00471 ± 9.5e-05 in assay [1] (peptide modifications: H3R8me2s H3K9me3, binder concentration: 500 nM); 0.00979 ± 0.00031 in assay [2] (peptide modifications: H3R8me2s H3K9me3, binder concentration: 10 nM); 0.0103 ± 0.00024 in assay [2] (peptide modifications: H3R8me2s H3K9me3, binder concentration: 100 nM); 0.0199 ± 0.0017 in assay [3] (setting [15]); 0.0138 ± 0.0027 in assay [3] (setting [16]). For the same molecule, the “peptide microarray binding signal” value in assay [4] (setting [15]) turned out to be 0.094 ± 0.0025; in assay [4] (setting [16]), 0.0691 ± 0.0084.
As for QTARKSTGGKAPR [H3 5-17 Q T A Rme2s Kac S T G G K A P R], the “peptide microarray binding signal” value worked out at 0.0102 ± 0.00014 in assay [1] (peptide modifications: H3R8me2s H3K9ac, binder concentration: 50 nM); 0.0189 ± 0.00053 in assay [1] (peptide modifications: H3R8me2s H3K9ac, binder concentration: 500 nM); 0.0344 ± 0.0018 in assay [2] (peptide modifications: H3R8me2s H3K9ac, binder concentration: 10 nM); 0.064 ± 0.0047 in assay [2] (peptide modifications: H3R8me2s H3K9ac, binder concentration: 100 nM); 0.0111 ± 0.0022 in assay [3] (setting [17]); 0.0146 ± 0.00068 in assay [3] (setting [18]). Moreover, the “peptide microarray binding signal” value in assay [4] (setting [17]) is 0.011 ± 0.00081; in assay [4] (setting [18]) it was 0.00899 ± 0.0016.
Take QTARKSTGGKAPR [H3 5-17 Q T A Rme2s K Sph T G G K A P R]: the “peptide microarray binding signal” value amounted to 0.00683 ± 0.0003 in assay [1] (peptide modifications: H3R8me2s H3S10ph, binder concentration: 50 nM); 0.0161 ± 0.0014 in assay [1] (peptide modifications: H3R8me2s H3S10ph, binder concentration: 500 nM); 0.0274 ± 0.00033 in assay [2] (peptide modifications: H3R8me2s H3S10ph, binder concentration: 10 nM); 0.0477 ± 0.0078 in assay [2] (peptide modifications: H3R8me2s H3S10ph, binder concentration: 100 nM); 0.00423 ± 0.00039 in assay [3] (setting [19]); 0.00548 ± 0.00014 in assay [3] (setting [20]). For the same molecule, the results for the “peptide microarray binding signal” value in assay [4] (setting [19]) and in assay [4] (setting [20]) were 0.00403 ± 0.0009 and 0.00363 ± 0.00015, respectively.
Turning to QTARKSTGGKAPR [H3 5-17 Q T A Rme K S Tph G G K A P R], the “peptide microarray binding signal” value amounted to 0.00818 ± 0.0006 in assay [1] (peptide modifications: H3R8me1 H3T11ph, binder concentration: 50 nM); 0.017 ± 0.0013 in assay [1] (peptide modifications: H3R8me1 H3T11ph, binder concentration: 500 nM); 0.0191 ± 0.0015 in assay [2] (peptide modifications: H3R8me1 H3T11ph, binder concentration: 10 nM); 0.042 ± 0.0045 in assay [2] (peptide modifications: H3R8me1 H3T11ph, binder concentration: 100 nM); 0.00244 ± 0.00022 in assay [3] (setting [21]); 0.00428 ± 0.00027 in assay [3] (setting [22]). The “peptide microarray binding signal” value in assay [4] (setting [21]) turned out to be 0.0103 ± 0.012; in assay [4] (setting [22]) it was 0.012 ± 0.01.
QTARKSTGGKAPR [H3 5-17 Q T A Rme2a Kme3 S T G G K A P R]: the “peptide microarray binding signal” value stood at 0.00527 ± 0.0012 in assay [1] (peptide modifications: H3R8me2a H3K9me3, binder concentration: 50 nM); 0.0107 ± 0.0015 in assay [1] (peptide modifications: H3R8me2a H3K9me3, binder concentration: 500 nM); 0.0164 ± 0.0009 in assay [2] (peptide modifications: H3R8me2a H3K9me3, binder concentration: 10 nM); 0.019 ± 0.0012 in assay [2] (peptide modifications: H3R8me2a H3K9me3, binder concentration: 100 nM); 0.0361 ± 0.011 in assay [3] (setting [23]); 0.0283 ± 0.011 in assay [3] (setting [24]). For the same molecule, the “peptide microarray binding signal” value in assay [4] (setting [23]) stood at 0.208 ± 0.075; in assay [4] (setting [24]), 0.208 ± 0.025.
